# PubChem BioAssay AID1645838 (ICCB-Longwood Screening Facility, Harvard Medical School, 2021)
# Where “and” joins values, the source holds several entries; their conditions need not be identical. Identical values can stand only once. About 100 (5%) of roughly 2,000 compounds were called active. Rule as the data show it: active = z-score above about 2; inactive = the rest. Many of the other results were omitted from the sample, so actives are more common in it than they were.
# Experiment: supercomplex reporter luminescence per Hoechst cell count – Hoechst nuclei count (AID 1645838);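 also: control cybrid cells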;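 as to z-score: higher means more mitochondrial supercomplex formation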
# Conditions: Cells, luminescence/Hoechst cell count ratio; for z-score: stronger effect = higher value; for cell count: measured here: cell number, Hoechst nuclei count
# [1] = library stock concentration (final well concentration not given) 80 uM
# [2] = library stock concentration (final well concentration not given) 400 uM
# [3] = library stock concentration (final well concentration not given) 2 mM
# [4] = library stock concentration (final well concentration not given) 10 mM
# [5] = library stock concentration (final well concentration not given) 46 uM
# [6] = library stock concentration (final well concentration not given) 278 uM
# [7] = library stock concentration (final well concentration not given) 1.67 mM
smiles,measurement,setting,value
COc1cc(Cc2cnc(N)nc2N)c2c(c1OC)OC(C1CC1)C=C2 (centres undefined),z-score,[1],-0.274 (inactive)
same,z-score,[2],-0.19 (inactive)
same,z-score,[3],-0.518 (inactive)
same,z-score,[4],-0.337 (inactive)
same,cell count,[1],5160
same,cell count,[2],5070
same,cell count,[3],5260
same,cell count,[4],4960
CC(Sc1nc2ccccc2[nH]1)C(=O)N/N=C/c1cc(Br)ccc1O (centres undefined),z-score,,-0.336 (inactive)
same,cell count,,5170
CC(Sc1nc2ccccc2[nH]1)C(=O)NN=Cc1cc(Br)ccc1O (centres undefined),z-score,[5],-1.02 (inactive)
same,z-score,[6],-0.707 (inactive)
same,z-score,[7],-0.734 (inactive)
same,z-score,[4],3.92 (active)
same,cell count,[5],7560
same,cell count,[6],6830
same,cell count,[7],7060
same,cell count,[4],3080
CC/C=C\C/C=C\C/C=C\C/C=C\C/C=C\C/C=C\CCC(=O)NCCO,z-score,,-0.366 (inactive)
same,cell count,,5340
COc1ccc(CCOC2CCCCC2N2CCC(O)C2)cc1OC (centres undefined),z-score,[1],0.0501 (inactive)
same,z-score,[2],0.255 (inactive)
same,z-score,[3],-0.0276 (inactive)
same,z-score,[4],-0.648 (inactive)
same,cell count,[1],5440
same,cell count,[2],4950
same,cell count,[3],5110
same,cell count,[4],5070
CN1CCN(c2ccc(Nc3cc(-c4cccc(-n5ccc6cc(C7CC7)cc(F)c6c5=O)c4CO)cn(C)c3=O)nc2)CC1,z-score,[5],-0.128 (inactive)
same,z-score,[6],0.295 (inactive)
same,z-score,[7],0.189 (inactive)
same,z-score,[4],2.34 (active)
same,cell count,[5],6870
same,cell count,[6],6260
same,cell count,[7],6670
same,cell count,[4],4620
Cc1ccc(-c2ccc3c(c2)C=C(C(=O)Nc2ccc(C[N+](C)(C)C4CCOCC4)cc2)CCC3)cc1,z-score,[1],0.0335 (inactive)
same,z-score,[2],-0.0352 (inactive)
same,z-score,[3],0.025 (inactive)
same,z-score,[4],0.462 (inactive)
same,cell count,[1],6000
same,cell count,[2],5610
same,cell count,[3],5740
same,cell count,[4],4810
CCCCc1ccc(O)cc1O,z-score,[1],-0.0561 (inactive)
same,z-score,[2],-0.187 (inactive)
same,z-score,[3],-0.116 (inactive)
same,z-score,[4],-0.378 (inactive)
same,cell count,[1],5090
same,cell count,[2],5680
same,cell count,[3],5060
same,cell count,[4],5370
CCC1C(=O)N(C)c2cnc(Nc3ccc(C(=O)NC4CCC(N5CCN(CC6CC6)CC5)CC4)cc3OC)nc2N1C(C)C (centres undefined),outcome,library stock 80 µM,inactive; censored for cell count
same,outcome,library stock 400 µM,inactive; censored for cell count
same,outcome,library stock 2 mM,inactive; censored for cell count
same,outcome,library stock 10 mM,inactive; censored for cell count
CC(C)c1ccc(-c2cc(=O)c3ccccc3o2)cc1,z-score,[1],0.0844 (inactive)
same,z-score,[2],1e-05 (inactive)
same,z-score,[3],-0.0931 (inactive)
same,z-score,[4],-0.264 (inactive)
same,cell count,[1],5390
same,cell count,[2],5660
same,cell count,[3],5670
same,cell count,[4],5910
CCc1nc(N)nc(N)c1-c1ccc(Cl)cc1,z-score,[5],-0.369 (inactive)
same,z-score,[6],-0.308 (inactive)
same,z-score,[7],-0.256 (inactive)
same,z-score,[4],2.87 (active)
same,cell count,[5],6220
same,cell count,[6],5950
same,cell count,[7],4990
same,cell count,[4],2210
Cc1nc(C(=O)N2CCCC2Cc2nnc(-c3ccccc3)o2)c(-c2ccccc2F)s1 (centres undefined),z-score,[1],-0.436 (inactive)
same,z-score,[2],-0.462 (inactive)
same,z-score,[3],-0.287 (inactive)
same,z-score,[4],-0.37 (inactive)
same,cell count,[1],6270
same,cell count,[2],5950
same,cell count,[3],5640
same,cell count,[4],5740
CCCCC[C@H](O)/C=C/[C@H]1C(=O)C[C@H](O)[C@@H]1C/C=C\CCCC(=O)OCC(O)CO (some centres undefined),z-score,,0.539 (inactive)
same,cell count,,4970
CCCCC[C@H](O)/C=C/[C@@H]1[C@@H](C/C=C/CCCC(=O)O)[C@@H](O)C[C@H]1O,z-score,,-0.886 (inactive) and -1.17 (inactive)
same,cell count,,5940 and 5560
